Data reported in PubChem BioAssay.
Where “and” joins values, the source holds several entries; their conditions need not be identical. Equal values may be shown once. Calls of active or inactive are those of the source.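 Rule for the calls, unless noted: active = at least 20% inhibition of 6-phosphogluconate dehydrogenase activity; inactive = the rest.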

How the values were obtained:
[1] = molecular target: 6-phosphogluconate dehydrogenase, decarboxylating (Homo sapiens) (UniProt P52209); experiment: inhibition of human phosphogluconate dehydrogenase – biochemical, recombinant enzyme, NADPH absorbance, primary screen (AID 1159550); conditions: recombinant 6PGD, NADPH absorbance 341 nm; at 10 µM; stronger effect = higher value
6-phosphogluconate dehydrogenase, decarboxylating (Homo sapiens), sequence (P52209 whole entry, looked up): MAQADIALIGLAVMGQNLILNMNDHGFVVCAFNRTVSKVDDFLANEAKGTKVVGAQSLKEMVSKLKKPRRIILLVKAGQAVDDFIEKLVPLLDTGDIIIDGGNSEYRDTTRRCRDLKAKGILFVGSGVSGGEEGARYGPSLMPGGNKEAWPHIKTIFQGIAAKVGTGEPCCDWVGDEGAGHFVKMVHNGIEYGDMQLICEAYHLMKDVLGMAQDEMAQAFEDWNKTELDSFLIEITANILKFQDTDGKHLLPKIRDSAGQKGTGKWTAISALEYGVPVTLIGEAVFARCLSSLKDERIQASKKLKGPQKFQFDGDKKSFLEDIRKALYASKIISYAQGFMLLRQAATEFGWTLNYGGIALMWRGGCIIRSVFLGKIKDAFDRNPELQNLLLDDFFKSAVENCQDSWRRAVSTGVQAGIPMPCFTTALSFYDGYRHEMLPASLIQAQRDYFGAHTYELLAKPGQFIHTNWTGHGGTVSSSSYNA

[2] = EMT-state selective cytotoxicity in co-culture – imaging, PC-3E GFP, TEM4-18 mCherry, primary screen (AID 1345086;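 active = compounds killing one labelled cell type while sparing the other, by normalised counts and ratio limits, not self-fluorescent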;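 for all read-outs here: cells exposed to compound for 72 h before imaging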;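 for red/green cell ratio (normalised): normalised mesenchymal count divided by normalised epithelial count so high means epithelial killing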); conditions: PC-3E GFP / TEM4-18 mCherry co-culture, imaging cell counts, at 1 µM; for red/green cell ratio (normalised): actives lie on both sides, counts scaled to control wells, 1 = unselective
[3] = molecular target: Mitogen-activated protein kinase 7 (Homo sapiens) (UniProt Q13164); experiment: Gal4-ERK5 driven luciferase induction – cell-based, HTS, primary screen (AID 1508626;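 active = luciferase signal above three times the same-plate solvent-only control wells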;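 note: luciferase driven by Gal4-ERK5 fusion binding five Gal4 sites before minimal TATA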); conditions: HeLa Gal4-ERK5 transactivation, 18 h, at 5 µM, stronger effect = higher value
Mitogen-activated protein kinase 7 (Homo sapiens), sequence (Q13164 whole entry, looked up, the tested form may be a part): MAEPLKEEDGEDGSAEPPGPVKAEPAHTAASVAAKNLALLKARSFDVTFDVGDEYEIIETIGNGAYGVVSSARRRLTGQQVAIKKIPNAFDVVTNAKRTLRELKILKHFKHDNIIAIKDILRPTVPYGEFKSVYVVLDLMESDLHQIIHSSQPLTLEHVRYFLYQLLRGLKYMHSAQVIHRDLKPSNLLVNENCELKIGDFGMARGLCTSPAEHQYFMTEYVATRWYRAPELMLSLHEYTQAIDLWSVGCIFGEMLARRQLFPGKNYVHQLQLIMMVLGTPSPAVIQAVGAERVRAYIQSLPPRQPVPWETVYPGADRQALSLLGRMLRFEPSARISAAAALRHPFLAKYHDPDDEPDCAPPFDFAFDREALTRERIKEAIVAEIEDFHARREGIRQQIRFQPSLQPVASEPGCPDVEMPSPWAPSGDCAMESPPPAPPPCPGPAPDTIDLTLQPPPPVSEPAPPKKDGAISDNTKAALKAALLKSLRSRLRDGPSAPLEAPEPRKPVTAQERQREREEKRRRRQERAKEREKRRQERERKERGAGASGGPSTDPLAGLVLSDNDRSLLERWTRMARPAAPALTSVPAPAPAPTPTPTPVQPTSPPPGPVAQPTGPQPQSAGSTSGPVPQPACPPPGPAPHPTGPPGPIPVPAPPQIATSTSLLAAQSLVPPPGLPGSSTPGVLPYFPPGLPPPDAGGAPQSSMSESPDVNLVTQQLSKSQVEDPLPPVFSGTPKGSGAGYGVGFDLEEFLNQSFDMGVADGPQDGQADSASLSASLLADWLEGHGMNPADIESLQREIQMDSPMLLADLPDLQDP

[4] = measured here: epithelial PC-3E GFP cell survival
[5] = measured here: mesenchymal TEM4-18 mCherry cell survival

Row | SMILES | inhibition [1] | red/green cell ratio (normalised) [2] | normalised cell number [2, 4] | normalised cell number [2, 5] | luciferase signal [3]
1 | Nc1ccccc1C(=O)CC(N)C(=O)O (stereo not given) | -2.44% (inactive) | 1.23 (inactive) | 0.56 | 0.69 | 68 AU (inactive)
2 | COc1c2ccoc2c(OC)c2oc(=O)ccc12 | 6.1% (inactive) | 1.06 (inactive) | 1.03 | 1.09 | 432 AU (active)
3 | Cc1cc(=O)oc2cc(O)c(O)cc12 | 8.55% (inactive) | 0.79 (inactive) | 1.15 | 0.91 | 60 AU (inactive)
4 | COc1ccc2c(c1)OCC(Cc1ccc(OC)c(OC)c1)C2=O (stereo not given) | 8.36% (inactive) | 0.98 (inactive) | 0.85 | 0.84 | 56 AU (inactive)
5 | CC12CCCC(O)(C1)C1CC(C)(C)C1CC2 (stereo not given) | -1.62% (inactive) | 0.85 (inactive) | 1.27 | 1.07 | 128 AU (inactive)
6 | CC(C)c1ccc2c(c1)CCC1[C@](C)(CN)CCC[C@]21C (stereo not given in full) | 0.884% (inactive) | 0.87 (inactive) | 0.95 | 0.83 | 48 AU (inactive)
7 | C=CC1=C(C)/C(=C/c2[nH]c(Cc3[nH]c(/C=C4\NC(=O)C(C)=C4C=C)c(C)c3CCC(=O)O)c(CCC(=O)O)c2C)NC1=O | 2.22% (inactive) | 0.85 (inactive) | 1.14 | 0.97 | 60 AU (inactive)
8 | COc1c(O)cc(O)cc1O | 8.04% (inactive) | 1.07 (inactive) | 0.92 | 0.98 | 40 AU (inactive)
9 | CC(=O)c1c(O)cc(O)cc1O | -5.07% (inactive) | 1.24 (inactive) | 0.74 | 0.92 | 44 AU (inactive)
10 | CC(C)=CCC/C(C)=C/CC/C(C)=C/CO | 1.99% (inactive) | 0.89 (inactive) | 1.03 | 0.91 | 88 AU (inactive)
11 | COc1c2ccoc2cc2oc(C)cc(=O)c12 | 12.5% (inactive) | 0.91 (inactive) | 1.19 | 1.08 | 52 AU (inactive)
12 | Cc1cc(O)c(C)c(O)c1C(=O)O | -9.88% (inactive) | 0.88 (inactive) | 1.09 | 0.97 | 72 AU (inactive)
13 | COC(=O)c1c(OC)cc2c(c1C)Oc1c(Cl)c(O)c(Cl)c(C)c1C(=O)O2 | -6.18% (inactive) | 1.02 (inactive) | 1.07 | 1.1 | 56 AU (inactive)
14 | C=C1C2CC[C@@]3(C)[C@H](c4ccoc4)OC(=O)C[C@]13O[C@H]1CC(=O)C(C)(C)[C@H](C(O)C(=O)OC)[C@@]21C (stereo not given in full) | -4.16% (inactive) | 0.98 (inactive) | 0.75 | 0.74 | 28 AU (inactive)
15 | O=c1cc(-c2ccc(O)cc2)oc2cc(O[C@@H]3O[C@H](CO)[C@@H](O)[C@H](O)[C@H]3O[C@@H]3OC[C@](O)(CO)[C@H]3O)cc(O)c12 | -39.6% (inactive) | 0.8 (inactive) | 1.3 | 1.03 | 196 AU (active)
16 | COc1ccc(C(=O)CC(=O)O)c2c1C=CC(C)(C)O2 | 10.2% (inactive) | 0.95 (inactive) | 0.98 | 0.93 | 60 AU (inactive)
17 | CC(=O)O[C@@H]1CC2C(C)(CC[C@H](O)C2(C)C)C2CC[C@]3(C)C(=CC(=O)O[C@H]3c3ccoc3)C21C (stereo not given in full) | 0.669% (inactive) | 1.03 (inactive) | 1.07 | 1.1 | 16 AU (inactive)
18 | O=c1cc(-c2cc(O)c(O)c(O)c2)oc2cc(O)cc(O)c12 | 5.62% (inactive) | 1.14 (inactive) | 0.99 | 1.12 | 72 AU (inactive)

Row | SMILES | inhibition [1] | red/green cell ratio (normalised) [2] | normalised cell number [2, 4] | normalised cell number [2, 5] | luciferase signal [3]
19 | CCC(C(N)=O)c1ccccc1 (stereo not given) | -20.8% (inactive) | 0.96 (inactive) | 1.17 | 1.12 | 68 AU (inactive)
20 | COc1ccc(C(=O)/C=C/c2ccccc2)cc1 | 8.83% (inactive) | 1.17 (inactive) | 0.89 | 1.04 | 88 AU (inactive)
21 | CC(C(=O)O)[C@H]1CCC2C3CC=C4C[C@@H](O)CC[C@]4(C)C3CC[C@@]21C (stereo not given in full) | 8.3% (inactive) | 0.91 (inactive) | 1.12 | 1.02 | 44 AU (inactive)
22 | C=C1[C@H]2CC[C@@]3(C)[C@H](c4ccoc4)OC(=O)C[C@]13O[C@H]1C[C@H](O)C(C)(C)[C@H](CC(=O)OC)[C@]12C | -1.87% (inactive) | 1.12 (inactive) | 0.91 | 1.02 | 8 AU (inactive)
23 | COc1cc(O)c(C(C)=O)c(OC)c1 | 0.271% (inactive) | 0.74 (inactive) | 1.02 | 0.75 | 8 AU (inactive)
24 | COc1cc(-c2coc3cc(OC)c(OC)c(OC)c3c2=O)cc(OC)c1OC | 12.5% (inactive) | 1.13 (inactive) | 0.98 | 1.1 | 100 AU (inactive)
25 | COc1ccc(C(=O)O)c(O)c1OC | 17.2% (inactive) | 1.11 (inactive) | 1.01 | 1.12 | 56 AU (inactive)
26 | CC1=C(/C=C/C(C)=C/C=C/C(C)=C/C=C/C=C(C)/C=C/C=C(C)/C=C/C(=O)[C@]2(C)C[C@@H](O)CC2(C)C)C(C)(C)C[C@H](O)C1 | 1.92% (inactive) | 1.16 (inactive) | 0.85 | 0.98 | 20 AU (inactive)
27 | CC(=O)O[C@H]1C[C@@H](OC(C)=O)C(C)(C)C2CC(=O)[C@]3(C)C(CC[C@@]4(C)[C@H](c5ccoc5)OC(=O)[C@H]5O[C@]543)[C@]21C (stereo not given in full) | 6.24% (inactive) | 0.93 (inactive) | 0.94 | 0.87 | 16 AU (inactive)
28 | O=C1C=CC2=C3c4cc(O)c(O)cc4CC3(O)COC2=C1O (stereo not given) | 27.6% (active) | 0.83 (inactive) | 1.07 | 0.89 | 32 AU (inactive)
29 | CC(=O)Oc1cc(OC(C)=O)c2c(c1)O[C@H](c1ccc(OC(C)=O)c(OC(C)=O)c1)[C@H](OC(C)=O)C2 | 13.2% (inactive) and -3.23% (inactive) | 0.86 (inactive) | 1.41 | 1.21 | 48 AU (inactive)
30 | COC(=O)[C@@H]1OC(=O)C2OC23[C@@]1(C)CCC1[C@]2(C)C(C[C@@H](O)[C@]13C)C(C)(C)[C@H](OC(C)=O)C[C@@H]2OC(C)=O (stereo not given in full) | -0.817% (inactive) | 0.93 (inactive) | 1.09 | 1.02 | 64 AU (inactive)
31 | Cc1cc(OC(=O)c2c(C)cc(O)cc2O)cc(O)c1C(=O)O | 1.29% (inactive) | 0.82 (inactive) | 1.06 | 0.87 | 12 AU (inactive)
32 | O=C1c2ccccc2C(=O)c2c(O)c(O)cc(O)c21 | 17.9% (inactive) | 1.09 (inactive) | 0.94 | 1.02 | 100 AU (inactive)
33 | COc1cc(O)c(C)c(O)c1 | 5.9% (inactive) | 0.94 (inactive) | 1.19 | 1.12 | 48 AU (inactive)
34 | COc1c(O)cc2oc3cc(O)c(CC=C(C)C)c(O)c3c(=O)c2c1CC=C(C)C | 11.6% (inactive) | 0.81 (inactive) | 1.13 | 0.91 | 40 AU (inactive)
35 | COc1ccc(-c2coc3cc(O)ccc3c2=O)c(O)c1O | 9.58% (inactive) | 0.97 (inactive) | 0.83 | 0.8 | 16 AU (inactive)
